Out of some 340,000 compounds screened, about 2,500 (0.74%) were called active. This excerpt belongs to a sample that is enriched for actives. Unmarked numbers belong to inactive results.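 Rule for the calls: active = inhibition above about 55% (limit read from the data); inactive = the rest.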

The experiment is described as follows: blockers of Gli reporter signaling – luciferase luminescence, Sufu-KO-LIGHT cells, uHTS, primary screen (AID 588413).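 Note: 0% = DMSO-treated cells and 100% = wells with medium but no cells.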 The note with it: Sufu-KO-LIGHT fibroblasts, at 5 µM, stronger effect = higher value.
In general, inhibition refers to the relative decrease from the control value, in per cent. Consider `CCNC(=S)NNC(=O)c1ccc2ncccc2c1`, for which the inhibition is -4.73%.

For the compound `CNCC(O)CN1CCN(c2ccccc2OC)CC1` (configuration not stated), the inhibition was 2.51%. As to `O=C(N=C1SC2CS(=O)(=O)CC2N1c1cc(Cl)ccc1Cl)C1CC1` (configuration not stated), the inhibition was 6.54%. With `CC(=O)c1c(C)[nH]c(C(=O)OCC(=O)Nc2sc3c(c2C#N)CCCC3)c1C` the figure was 69.3% (active); with `CN(C)C(=O)COC(=O)c1cccc(S(=O)(=O)N2CC3(C)CC2CC(C)(C)C3)c1` (configuration not stated), 0.32%; with `NC(=O)C1(Nc2ccccc2Cl)CCCC1`, 4.9%. As for `CC[n+]1c(C)n(-c2ccccc2)c2ccc(NC(C)=O)cc21`, the inhibition was 76.3% (active).

Take `COc1ccc(C2=Nn3c(nnc3-c3ccccc3OC)SC2)cc1OC1CCCC1`: the inhibition is 67.1% (active).

With `CCCc1cc(=O)[nH]c(SCC(=O)c2cc(C)n(CCC)c2C)n1`, the inhibition is 1.52%. Next, `C[C@@H]1CN([C@@H](C)CO)C(=O)c2cc(NC(=O)C3CC3)ccc2O[C@H]1CN(C)C`: -16%. For `CCCCNc1nc2c(c(=O)[nH]c(=O)n2C)n1CCOc1ccccc1`, the inhibition is -15.8%.

As for `CC(=O)Nc1cccc(OCC(=O)/C=C2\N(C)c3ccccc3C2(C)C)c1`, the inhibition was 56.5% (active). With `O=C(O)CCCCCCCCc1cn(CN2C(=O)c3ccccc3C2=O)nn1` the figure was -12.6%; with `Brc1ccc2nc(N3CCCC3)sc2c1`, -88.5%; with `CCOc1ccc(/C=N/NC(=O)CSc2ccccn2)cc1O`, 4.66%. Next, `COc1c(O)ccc2c1CN1CCc3cc4c(cc3C1C2)OCO4` (configuration not stated): -25.1%. Turning to `CC(=O)Nc1ccc(S(=O)(=O)N2CCN(C(=O)c3ccccc3F)CC2)cc1`, the inhibition is 4.91%. Next, `CCOC(=O)c1ccc(NC(=O)Cc2cccs2)cc1`: -48%; `CCC1CCCCN1C(=S)NC(=O)c1ccco1` (configuration not stated): 3.37%; `Cc1ccc(NC(=O)[C@H](Cc2ccccc2)NC(=O)C2CCNCC2)cc1`: 2.89%.

As to `CCOC(=O)CCNC(=O)N1CCCC(C(=O)c2ccccc2SC)C1` (configuration not stated), the inhibition was 4.81%. Next, `Cc1cc(C(=O)N/N=C/c2ccccn2)c2ccccc2n1`: 1.36%; `O=C(OC12CC3CC(CC(C3)C1)C2)c1ccc(NCc2cc(O)ccc2O)cc1`: 70.4% (active); `CCCCN(C(=O)c1ccc(S(=O)(=O)N2CCOCC2)cc1)C1CCS(=O)(=O)C1` (configuration not stated): 0.87%. For `CCCCC(=O)N1CC2(C)CN(C(=O)CCCC)CC(C)(C1)C2=O`, the inhibition is -15.8%.

On to `CCOC(=O)c1cnc(Nc2nc3ccccc3o2)nc1CSC(=S)N1CCCCC1`, for which the inhibition is 57.2% (active). In the case of `CC(NC(=O)C1CCC(CNc2c(N3CCOCC3)c(=O)c2=O)CC1)c1ccccc1` (configuration not stated), the inhibition is -5.64%. For the compound `COc1cccc(CN(C)C(=O)CC23CC4CC(CC(C4)C2)C3)c1OC`, the inhibition was -2.54%. Next, `Cc1ccc(-c2nc3c(cnn3-c3ccccc3)c(=O)o2)cc1`: 56.1% (active); `Cc1cc(=O)oc2cc(OCC(=O)N3CCN(c4ccc(F)cc4)CC3)c(Cl)cc12`: 6.77%.

Turning to `COC(=O)c1sc(NC(=S)NC(=O)c2ccc(C)cc2)nc1C`, the inhibition is -41.9%.

For the compound `O=C(Nc1ccccc1C(=O)Nc1ccncc1)c1ccc([N+](=O)[O-])cc1`, the inhibition was -25.8%. For `C/C(CC(=O)N1CCN(C=O)CC1)=N\NC(=O)c1ccc(Br)cc1`, the inhibition is 3.23%. With `CCc1nc2sc3c(Cl)ncnc3c2c2c1CCCC2` the figure was -1.03%. Consider `CC(C)=CCCC1(C)C=Cc2c(ccc3c2[nH]c2cc(O)c(C)cc23)O1` (configuration not stated), for which the inhibition was -3.46%. With `CCOc1cccc(NC(=O)Cn2nc(-c3ccc4c(c3)OCCO4)ccc2=O)c1` the figure was -1.4%; with `COc1cc(OC)nc(N/N=C(\c2ccccc2)c2ccncc2)n1`, 7.9%; with `O=S(=O)(Cc1ccc(Cl)cc1Cl)c1ccc(Cl)cc1`, -10.2%. Next, `C=CCC1(CC=C)CCCN1C(=O)c1cc(COc2ccc(-n3cncn3)cc2)on1`: 77.8% (active); `CN(Cc1ccc(CNC[C@H]2O[C@@H](n3cnc4c(N)ncnc43)[C@H](O)[C@@H]2O)o1)S(C)(=O)=O`: -0.83%. With `Cc1nn(C(C)C(=O)NCCC2=CCCCC2)c(=O)c2nn(-c3ccccc3)c(C)c12` (configuration not stated), the inhibition was 3.02%.

Take `O=S(=O)(Nc1cc(S(=O)(=O)N2CCOCC2)ccc1N1CCCC1)c1cccs1`: the inhibition is 5.7%. With `CC1(C)CC(=O)NC=C(c2ccccc2)C1` the figure was 1.28%. With `COc1cccc(CC(=NO)c2cccc(OC)c2)c1`, the inhibition was -2.96%.

`COc1ccc(C(=O)COC(=O)Cn2cnc3c2c(=O)n(C)c(=O)n3C)c(OC)c1`: the inhibition was 3.81%. Next, `CN1C2CCC1CC(NC(=O)c1ccc([N+](=O)[O-])cc1)C2` (configuration not stated): -0.59%; `CCCCC(=O)Nc1ccc(C(=O)Nc2cc(C(F)(F)F)ccc2Cl)cc1`: 5.23%; `O=C1/C(=C\Nc2ccccc2)CCN1c1ncccn1`: -39%. With `COc1cccc(OCc2cc(C(=O)N3CCN(C(=O)c4ccco4)CC3)no2)c1` the figure was -5.15%. For `C=CCNC(=S)/N=c1/ccccn1Cc1ccccc1`, the inhibition is 67.3% (active). Next, `COC(=O)c1ccc(NCc2cc(O)ccc2O)cc1`: 3.08%; `O=C(NCCC1CCCCN1S(=O)(=O)c1cccs1)C(=O)Nc1ccc(F)cc1F` (configuration not stated): 15.3%. With `CC1CC2=C(CC1/C=N/NC(N)=S)C(C)(C)CCC2` (configuration not stated), the inhibition is 72.7% (active). Next, `Cc1ccc(C(CC(=O)O)NC(=O)c2ccc(S(=O)(=O)N3CCCC3)cc2)cc1` (configuration not stated): -3.63%; `Cc1cccc(C(=O)OCC(=O)Nc2sc3c(c2C#N)CCC3)c1`: -6.89%; `Cc1onc(C(=O)NCc2ccc(F)cc2)c1[N+](=O)[O-]`: 3.05%.

With `COC[C@@H]1NS(=O)(=O)c2ccc(Br)cc2O[C@H]1c1ccccc1`, the inhibition was 15.6%. On to `CC(C)(C)c1ccc(C(=O)NCc2ccco2)cc1`, for which the inhibition is -4.01%. With `O=C(Nc1nc2ccc([N+](=O)[O-])cc2s1)c1ccc(S(=O)(=O)N2CCCc3ccccc32)cc1` the figure was 77.6% (active); with `Cc1ccc(CNC(=O)CCN2C(=O)[C@@H]3Cc4ccccc4CN3C2=O)cc1`, -9.51%; with `COc1ccc(OC)c(CNC(=O)C2CCCN(c3nc4ccccc4o3)C2)c1` (configuration not stated), 1.69%. With `C=CCOC(=O)C1=C[C@@H](c2ccc3c(c2)OCO3)C[C@@H](OCCCCO)O1` the figure was 98.8% (active).
